# A selection: hits, their analogues and other compounds. The true share with any hit is near 19%.
# MARV entry inh – qHTS for inhibitors of binding or entry into cells for Marburg Virus | AID 540276, 2011 | 300,000 compounds, 1.8% hits | Marburg virus pseudotyped entry inhibition, cell reporter | Potency, µM (titrated, usually from 37.8 µM), without a hit: top-dose activity change, negative = inhibition, actives largely listed as inhibitors; calls by dose curve; tested in HEK293 cells; further: potency means the concentration at half of the fitted maximal effect; on the % scale 0 is the no-effect control and ±100 the full control effect
# Pf growth 96h – Primary qHTS for delayed death inhibitors of the malarial parasite plastid, 96 hour incubation | 320,000 compounds, 6.9% hits | Potency, µM (doses to about 28.7 µM), for inactives: at the top dose activity change, negative = inhibition, usual class: inhibitors | P. falciparum luciferase reporter growth, 96 h; further: potency means the concentration at half of the fitted maximal effect; on the % scale 0 is the no-effect control and ±100 the full control effect
#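 Compounds incubated with erythrocytes infected by luciferase-expressing P. falciparum (2% hematocrit, 0.05% parasitemia final) for 96 hours, 37 C in 5% CO2. Growth inhibition scored as decreased luciferase luminescence.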
# LASV entry inh – qHTS for Inhibitors of binding or entry into cells for Lassa Virus | Lassa virus pseudotype entry inhibition, cell reporter | Potency, µM (doses to about 37.9 µM), for inactives: top-dose activity change, negative = inhibition, most hits filed as inhibitors | 300,000 compounds, 1.2% hits; calls by dose curve; tested in HEK293 cells; further: potency means the concentration at half of the fitted maximal effect; on the % scale 0 is the no-effect control and ±100 the full control effect; nearly all actives have a fitted effect of over 50% in size
# Shiga inhibitor – A qHTS for Small Molecule Inhibitors of Shiga Toxin | Vero cells, Shiga toxin protein synthesis inhibition reporter | inhibition, % at 38.7 µM | 290,000 compounds, 9.2% hits; in the data active means inhibition mostly above about 28%, no sharp cut-off; inactive means mostly below about 43%; further: 0% is about no effect
# Cycloheximide cs – Cycloheximide Counterscreen for Small Molecule Inhibitors of Shiga Toxin; cell reporter, cycloheximide protein synthesis inhibition counterscreen; max response, %; 300,000 compounds, 12% hits; AID 2314, 2010; in the data active means max response mostly above about 13%, no sharp cut-off; inactive means mostly below about 14%; further: read at 38.3 µM for the half of the compounds with a filed dose; 0% is about no effect
# Pf growth 48h – Primary qHTS for delayed death inhibitors of the malarial parasite plastid, 48 hour incubation; P. falciparum luciferase growth in erythrocytes, 48 h; Potency, µM (doses to about 28.7 µM), inactives show at the highest dose activity change, negative = inhibition, hits mostly inhibitors; 310,000 compounds, 5.9% hits; further: potency means the concentration at half of the fitted maximal effect; on the % scale 0 is the no-effect control and ±100 the full control effect
#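 Compounds are pin-transferred into medium, infected erythrocytes (2% hematocrit, 0.1% parasitemia final) are added, and plates sit one parasite generation at 37 C in 5% CO2. Detection reagent is then added and luminescence measured.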
# An asterisk follows results filed as active; i = inactive; ? = inconclusive; . = not tested or not shown; + = active, no number; [ ] = another dose, or the depositor's remark. Unless noted, the call rests on the fitted dose curve; in most records, active means well fitted inhibition curve with a large enough effect; inconclusive means small, poorly fitted or top-dose-only effect, or another doubt; inactive means no such curve, though single readings can be large or run the other way.
SMILES,MARV entry inh,Pf growth 96h,LASV entry inh,Shiga inhibitor,Cycloheximide cs,Pf growth 48h
O=C(CSc1nc2c(sc3ccccc32)c(=O)n1CCO)NCc1ccco1,?,96%,-11%,-12,-3,32%
CCCCN1C(C)=CC(=C2C(=O)c3ccccc3C2=O)C=C1C,?,-18%,?,45,10,300%
O=C(CCc1nnc(-c2ccc3c(c2)OCO3)o1)NCCc1ccccc1F,.,18%,.,12,15,14%
Cc1ccc(C(=O)OCC(=O)Nc2ccccc2)cc1NC(=O)c1ccco1,1%,31%,6%,54,11,20%
COc1ccc2c(c1)[nH]c1c(N3CCSCC3)ncnc12,?,6.6µM*,?,-6,-1,4.7µM*
O=S(=O)(Nc1ccccc1N1CCCCC1)c1cccs1,?,7%,15%,13,0,-4%
COc1ccc(S(=O)(=O)Nc2cccc(-n3cnnn3)c2)cc1,.,-13%,.,-8,-1,-9%
CCOCCCNC(=S)Nc1ccc(S(N)(=O)=O)cc1,?,13%,16%,-4,7,2%
Cc1cccc(-n2c(O)c(C=NCCCN3CCOCC3)c3ccccc3c2=O)c1,28%,?,0%,15,7,7.4µM*
COc1ccc(NC(=O)CC2C(=O)N(c3cccc(OC)c3)C(=O)N2C(C)C)cc1 (stereo not given),.,18%,.,23,3,-17%
O=C(NC(=S)N1CCCCCC1)c1ccccc1Cl,14%[46.1 µM],-12%,.,21,-3,5.2µM*
CCn1cc(/C=N/N=C2\CCC3C4CCc5cc(O)ccc5C4CC[C@]23C)c(C)n1 (stereo not given in full),-18%,1.7µM*,-25%,-10,-3,.
COc1ccc2c(CNCc3ccc(C)o3)c(C(=O)O)n(Cc3ccccc3C)c2c1,.,.,5%[46.1 µM],.,.,.
CCNC(=S)NNC(=O)c1csc(C)c1,11%,-9%,9%,5,6,5%
COc1cc(/C=N/NC(=O)CN2CCCCC2)ccc1OCc1ccccc1,?,3%,?,+,28*,-3%
O=C(CN1C(=O)NC2(CCCC2)C1=O)Nc1cccc(-c2nnc3n2CCCCC3)c1,?,7.4µM*,-6%,-4,-3,-6%
CCOc1ccc(C2CC(c3c(O)n(C)c(=O)n(C)c3=O)=NN2)cc1 (stereo not given),0%[14.2 µM],15µM*,?,-1,-2,?
CN(C)C(=O)c1cc(-c2ccccc2)no1,12%[46.1 µM],50%,-2%[46.1 µM],53*,22*,49%
O=c1[nH]c(/C=C/c2ccccn2)nc2ccccc12,.,?,.,70*,56*,-28%
Cc1ccccc1-n1c(-c2ccc(Cl)cc2)cnc1SCC(=O)NC1CCS(=O)(=O)C1 (stereo not given),-41%,?,-16%,1,-3,?
CNC(=O)/C(C#N)=C/c1ccc(-c2ccc(OC)cc2[N+](=O)[O-])o1,9%,?,4%,27*,56*,?
O=C(O)C1C(c2ccccc2)C(C(=O)Oc2ccccc2)C1c1ccccc1 (stereo not given),-14%,?,-7%,-5,-3,.
O=C(CSC1CCCCC1)Nc1ccccc1Br,13%,22%,0%,90*,13*,22%
CCOc1cc(/C=N/O)cc(Br)c1OCC,13%,4%,-22%,-8,-3,3%
COc1cc(Br)cc(/C=C/c2ccc3cccc(O)c3n2)c1O,.,10%,.,75*,32*,-12%[0.00184 µM]
SMILES,MARV entry inh,Pf growth 96h,LASV entry inh,Shiga inhibitor,Cycloheximide cs,Pf growth 48h
CC(Sc1nnc(COc2ccc(Cl)cc2)n1Cc1ccco1)C(=O)N1CCNC1=O (stereo not given),.,8.3µM*,.,.,.,?
CCOC(=O)c1ccccc1NC(=O)c1cn(CC)c2nc(C)ccc2c1=O,-1%,-5%,.,64*,40*,266%
COc1ccc(CCNCC(=O)Nc2ccc(C)c(S(=O)(=O)N(C)C)c2)cc1OC,.,?,.,-2,-2,?
COCCNc1nc(C)cc(-c2cc(C(=O)NC3CCCC3)on2)n1,.,33%,.,-4,-3,?
Cc1ccc(NC(=O)CCOc2ccccc2C)cc1F,5%[46.1 µM],0%,-7%,38,30*,17%
O=C(Nc1ccc(F)c(Cl)c1)N1CCCCCC1,?,-44%,?,52*,26*,51%
Brc1ccccc1-c1nnc(CSc2nnnn2-c2ccccc2)o1,22%,-13%,18%,54*,29*,26%
Cc1ccc2c(CC(=O)Nc3cc(C(F)(F)F)ccc3Cl)coc2c1C,-15%[46.1 µM],.,-18%[46.1 µM],.,.,.
Cc1ccc(SC[C@H](Cc2ccccc2)N2CC[C@@H](C)CCC2=O)cc1,.,?,.,-9,-3,?
Cc1cc(=O)oc2cc(OCC(=O)N/N=C/c3ccccc3O)ccc12,2%[46.1 µM],9.3µM*,-9%[46.1 µM],4,-4,66%
CCOC(=O)C(=O)/C(=C\N(C)C)c1onc(-c2c(F)cccc2Cl)c1C(=O)OC,-9%,4%,2%,-4,1,23%
Cc1ccc(S(=O)(=O)NC2c3cccc4cccc(c34)C2Sc2nc(C)cc(C)n2)cc1 (stereo not given),18µM*,8.3µM*,?,-6,-2,10µM*
COc1ccc(CC(=O)Nc2ccc(-c3nc4ccccc4s3)cc2Cl)cc1OC,.,.,-25%[46.1 µM],.,.,.
N/C(Cc1cccs1)=N\OC(=O)COc1ccc(Br)cc1Cl,7%,118%,-18%,140*,33*,85%
CCCn1c2c(c(O)c(C(=O)Nc3nc(C)cs3)c1=O)CCCC2,-1%,-2%,.,14,-2,18%
CC(=O)Nc1ccc(C(=O)COC(=O)c2nc3nc(C)cc(C)n3n2)cc1,.,46%,.,.,.,1%
COC(=O)C(C)n1cnc2c(nnn2-c2ccc(C)cc2)c1=O (stereo not given),.,37%,.,19*,13*,4%
Cn1ccsc1=NC(=O)c1ccc(S(C)(=O)=O)c([N+](=O)[O-])c1,?,15%,?,36*,43*,42%
c1c(C2CCCCC2)n[nH]c1CN1CCCCC1,?,-25%,29%,-15,-2,-27%
Cc1onc(-c2ccccc2)c1C(=O)NC(C)C1CCCO1 (stereo not given),19%,8%,3%,6,-5,3%
